Source: PubChem BioAssay (Broad Institute)
The full list was thinned out, with hits kept by preference.
Tg IFNy HTS: blocks Toxoplasma gondii growth in the presence of IFN-gamma | Toxoplasma gondii growth in IFN-gamma-treated host cells; hits give low values | activity change, negative = inhibition, % (test concentration not listed) | 3.8% of 69,000 active | AID 1259416; in the data active means activity change below about -70%, passing the limit was not always enough;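 further: host cells are HeLa cells infected with Toxoplasma gondii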
Hits are given with their value; i = inactive; ! = a repeat was not active.

SMILES	Tg IFNy HTS
CN(C)CCC1CN(C(=O)c2ccc(Cl)cn2)CCO1 (stereo not given)	i
CCCc1ccc(C(=O)N(C)Cc2ncc[nH]2)cc1	i
COc1ccc(F)c(-c2nc(OC)cc(OC)n2)c1	i
O=C(Oc1cccc2cccnc12)c1ccccc1	i
O=c1[nH]cc(-c2ccc(Cl)cc2)cc1CNc1cccc(CN2CCOCC2)c1	i
Cc1nc2n(Cc3ccccc3)c3ccccc3n2c1C(=S)Nc1ccccc1	-113.8
Cc1nc(-c2ccc(Cl)cc2)sc1CCNC(=O)c1ccc(F)c(F)c1	-77
Cc1ccc(-c2nnc(-c3ccccc3)n2-c2ccc(C)cc2)cc1	i
CCOc1ccc(-c2ccccc2NC(=O)C2CC2)cc1	i
Cc1ncccc1Oc1ncnc(N2CCCC3(CC2)CN(C)C(=O)O3)c1C (stereo not given)	i
C[C@H]1CN([C@@H](C)CO)C(=O)CCCn2nncc2CO[C@H]1CN(C)Cc1ccccc1C(=O)O	i
C(=C\c1ccccc1)/CN1CCN(C(c2ccccc2)c2ccccc2)CC1	i
CCc1cc(C(=O)Cc2nc3ccccc3s2)c(O)cc1O	i
Cc1ccc(N2CCCC2=O)cc1S(=O)(=O)Nc1ccc(N2CCCC2=O)cc1	-91
COc1ccc2c3c([nH]c2c1)[C@@H](CO)N(C(C)=O)CC31CCN(S(=O)(=O)c2ccccc2)CC1	i
CO[C@@H]1CN(C)C(=O)c2cc(NC(=O)Nc3c(C)noc3C)ccc2OC[C@H](C)NC[C@@H]1C	-75.5
COc1ccc(C(=O)NCCc2sc(-c3ccc(C)cc3)nc2C)cc1	i
CC1N(Cc2cccnc2)C(=O)COC12CCN(Cc1cnn(C)c1)CC2 (stereo not given)	i
O=C(COc1ccc2c(=O)c(-c3ccccc3)coc2c1)N1CCCCC1	i
COc1ccc2c(c1)OCC(Cc1ccc(O)c(OC)c1)C2=O (stereo not given)	i
COc1ccc(-c2nnc3n2C2CCCCC2N(C(=O)CCc2ccno2)C3)cc1OC (stereo not given)	i
COCC1CN(CC2CCOC2)Cc2ccnn2C1 (stereo not given)	i
Cn1c(=O)c(C(=O)Nc2cnn(Cc3cccc(F)c3)c2)nc2ccccc21	i
NC(=O)c1cc2c(cc1-c1cccc(C(F)(F)F)c1)OCO2	i
CSc1scc(NS(=O)(=O)c2ccc(Cl)cc2)c1S(=O)(=O)C(C)C	i
SMILES	Tg IFNy HTS
C[C@@H]1CCCCO[C@@H](CN(C)S(=O)(=O)c2ccc(Cl)cc2)[C@H](C)CN([C@@H](C)CO)C(=O)c2cc(NC(=O)Nc3ccc(C(F)(F)F)cc3)ccc2O1	i
O=C(NCc1cccc(Cl)c1)c1ccc(-n2nc(C(F)(F)F)c3c2CCCC3)cc1	i
Cn1nc(C(=O)Nc2cnc3n2CCCC3)ccc1=O	i
Cc1nn(C(C)CC(=O)O)c(C)c1Br (stereo not given)	i
Cc1ccc(N2CCc3sc(C(=O)NCC(C)C)cc32)nn1	i
CC(C)NC(=O)N1Cc2cc(C(=O)NC3CCC3)nc(-c3cccc(-c4cncnc4)c3)c2[C@@H]1CCO	i
CC(C)Nc1nc2c(cc1C(=O)N(C)C)CCN(C(=O)NC1CCCC1)CC2	i
CC(C)c1csc(NC(=O)C2CCN(S(=O)(=O)c3ccc(F)cc3)C2)n1 (stereo not given)	i
CN1CCN(Cc2ccccc2Oc2ncc(C(F)(F)F)cc2Cl)CC1	i
COc1cccc(-c2cc(C(=O)Nc3cnn(Cc4cccc(F)c4)c3)on2)c1	-96.1
CNC1CCCN(c2c(F)cc3c(=O)c(C(=O)O)cn(C4CC4)c3c2OC)C1 (stereo not given)	i
Cc1ccc2c(c1)C1OCCC1C1N2C(=O)C2C(C(=O)O)C3C=CC21O3 (stereo not given)	i
COc1ccc(S(=O)(=O)N(C)C[C@H]2OCCCC[C@H](C)Oc3ccc(NC(=O)Cc4ccccc4)cc3C(=O)N([C@@H](C)CO)C[C@H]2C)cc1	i
COc1ccc(C2(C(=O)N3CCCC3c3ncc(C(N)=O)c(C)n3)CCOCC2)cc1 (stereo not given)	i
CN1CCCC(CC2c3ccccc3Sc3ccccc32)C1 (stereo not given)	i
CCCN1C(=O)CCc2cc(NC(=O)c3ccc(C(C)C)cc3)ccc21	-106
COc1ccc(-c2[nH]ncc2CNC(=O)c2ccc(N3CCOCC3)cc2)cc1	i
CCn1nnnc1SCC(=O)N1c2ccccc2Sc2ccccc21	i
CC(C)N(C(=O)c1ccccc1-c1ccccc1C(=O)N(C(C)C)C(C)C)C(C)C	-87
Cn1c(=O)c2c(nc(SCCN3CCCCC3)n2C)n(C)c1=O	i
NCC1Cc2c(ccc3cc(-c4ccncc4)ccc23)O1 (stereo not given)	-85.6
Cc1ccc(S(=O)(=O)NCCc2csc(-c3ccc(Cl)cc3)n2)s1	i
CCCn1cnnc1CNC(=O)c1cc(NC(C)=O)ccc1Cl	i
COc1ccc(NC(=O)N2[C@@H]3CNC[C@H]2C3c2ccc(/C=C/c3ccccc3)cc2)cc1 (stereo not given in full)	i
O=C(Nc1ccccc1Sc1c(Cl)cncc1Cl)c1cccs1	i
SMILES	Tg IFNy HTS
CC(C)(C)[S@](=O)N1Cc2cc(C(=O)NCc3ccccn3)nc(-c3cccc(-c4ccccc4F)c3)c2[C@@H]1CCO	i
CN(C)CC1(O)CCN(C(=O)COc2ccc3c(c2)OCO3)C1 (stereo not given)	i
COC(=O)c1cc(C)nc2c1c(=O)n(Cc1nc(-c3ccccc3C)oc1C)c(=O)n2C	i
CC(C)NCC(O)COc1cccc2ccccc12 (stereo not given)	i
O=C(CCC1N=C2c3ccccc3N=C(SCc3cccc(F)c3)N2C1=O)NCCc1ccccc1 (stereo not given)	i
O=c1cc2nn[nH]n2nc1-c1ccccc1	i
COCCOC(=O)C1=C(C)NC(C)=C(C(=O)OC/C=C/c2ccccc2)C1c1cccc([N+](=O)[O-])c1 (stereo not given)	-72.6!
CN1C(=O)CCc2cc(NS(=O)(=O)Cc3cccc(Cl)c3)ccc21	i
OC(CN1CCNCC1)Cn1ccc2ccccc21 (stereo not given)	i
CC(=O)[C@H]1CCC2C3CC=C4C[C@@H](OC(=O)CCC(=O)O)CC[C@]4(C)C3CC[C@@]21C (stereo not given in full)	i
Cc1nc2ncc(-c3cc(NCc4ccccn4)nc4[nH]ccc34)cc2[nH]1	i
COc1ccc(CCNC(=O)c2nnn(Cc3nc(-c4ccc(C)cc4)oc3C)c2C)cc1OC	i
NCCCCN=C(N)N	i
CC(C)(C)C(=O)N1CCN(c2ccc(C(F)(F)F)cn2)CC1	i
CC1Cc2cc(C(O)CN3CCN(c4ccc5c(c4)OCCO5)CC3)ccc2O1 (stereo not given)	i
COc1ccccc1-c1nc(CN(C)S(=O)(=O)c2ccc(C)cc2C)c(C)o1	-104
Cc1nc(-c2ccc(F)cc2)sc1CCNC(=O)C(=O)Nc1ccccc1	i
O=C(OC1CS(=O)(=O)CC1OC(=O)c1ccccc1)c1ccccc1 (stereo not given)	i
Cc1ccc(CNC(=O)Cn2ncc3c(N4CCN(c5ccccn5)CC4)ncnc32)cc1	-97
Cc1c(C(=O)Nc2ccc(N3CCC(N4CCOCC4)CC3)c(C#N)c2)cnn1-c1ccc(Cl)cc1	-83.9
Cc1ccc(-c2ccc(-c3ccn[nH]3)cc2)c(N)n1	-81
O=c1[nH]c(-c2cccc(O)c2)nc2sc3c(c12)CCCC3	i
COc1ccc(NC(=O)N2CCC3(CC2)Nc2cc(C)ccc2-n2cccc23)c(OC)c1	i
CCc1ccccc1NC(=O)N1CCC2(CC1)c1cccn1-c1ccc(C)cc1N2CC	i
CCOc1ccccc1-c1ccccc1NC(=O)c1cc(-c2ccc(F)cc2)no1	i
C=CCN1C[C@H]2CN(Cc3ccccn3)CCC[C@@]2(C(=O)OCC)C1	i
C[C@]12CC[C@@H]3c4ccc(O)cc4C[C@@H](CCCCCCCCCS(=O)CCCC(F)(F)C(F)(F)F)[C@H]3[C@@H]1CC[C@@H]2O (stereo not given in full)	-78
COc1ccc(N)cc1N1CCCCS1(=O)=O	i
